The record followed here is PubChem BioAssay AID540356 (Broad Institute, 2011).

About 360 (14%) of roughly 2,500 compounds were called active.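 How the source made its calls: active means signal-lowering compounds whose fitted half-maximal concentration AC50 is no higher than ten times their top tested concentration; inconclusive means flat curve with 30 to 70% inhibition, or poor fit; inactive means flat within 30%, signal increase, or AC50 above limit.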 These entries were drawn from the full list.

The nature of this experiment: non-specific inhibitors of H2O2 luminol chemiluminescence – biochemical, luminescence, no ALR or DTT, cherry-pick, artefact control for ALR inhibitor project, dose response (AID 540356). Conditions: HRP/H2O2 luminol luminescence counterscreen; series mostly up to 10 µM. (The purpose of a counterscreen is to sort out artefacts and off-target activity.)
The AC50 is the concentration at which the activity in the assay is half-maximal. In the case of `CCN(CCCNC(=O)CN(C)S(=O)(=O)c1cccc2nsnc12)c1cccc(C)c1`, the AC50 entry was “inactive”.

With `Cc1ccc(NNC(=O)c2ccno2)cc1C`, the AC50 was 635 nM (active).

`COc1cc(/C=N/Nc2nc3ccccc3[nH]c2=O)ccc1O`: the AC50 result was “inactive”.

`COc1cc(/C=N/NC(=O)c2ccc(CSc3nncn3C)cc2)cc(OC)c1O`: the AC50 entry was “inactive”.

Regarding `CC(=O)N/N=C/c1cc(C)n(-c2ccc(Br)cc2)c1C`, the AC50 result is “inactive”.

Take `CCN(CC)c1ccc(/C=N/NC(=O)c2cccc(N3CCCC3=O)c2)cc1`: the AC50 entry is “inactive”.

With `Cc1ccc(NCCC(=O)c2cccs2)cc1C`, the AC50 entry is “inactive”.

For the compound `Cc1ccc(NNC(=O)c2ccno2)cc1Cl`, the AC50 was 327 nM (active).

Take `O=C(Nc1ccc(Cl)c(Cl)c1)Nc1ccccc1C(=O)O`: the AC50 result was “inactive”.

Take `CC(=O)N1CCN(c2ccc(NCc3ccccc3)cc2)CC1`: the AC50 is 8410 nM (active).

As for `Oc1cccc(Nc2c3ccccc3nc3ccccc23)c1`, the AC50 result was “inactive”.

For `COC(=O)/C=C/S(=O)(=O)c1ccc(NC(C)=O)cc1`, the AC50 entry was “inactive”.

As for `O=C(N/N=C/c1ccncc1)c1cccc(N/N=C/c2ccncc2)c1`, the AC50 result is “inactive”.

Regarding `COc1ccc(N2CCN(S(=O)(=O)c3cccc4cccnc34)CC2)cc1`, the AC50 result is “inactive”.

As to `CCCc1ccc(-c2cc(N)n[nH]2)cc1`, the AC50 result was “inactive”.

Regarding `CN(C)c1ccc(CNS(=O)(=O)c2ccc3c(c2)NC(=O)CS3)cc1`, the AC50 result is “inactive”.

Consider `Oc1ccc(NCc2cccs2)cc1`, for which the AC50 result was “inactive”.

Regarding `Cn1c(CSCc2ccc(Cl)cc2)n[nH]c1=S`, the AC50 result is “inactive”.

For the compound `Cc1nn(-c2ccccc2)c(C)c1-c1cc(C(=O)N/N=C/c2ccc(O)cc2)[nH]n1`, the AC50 result is “inactive”.

With `COc1cc(/C=C2\CCCc3c2nc2ccccc2c3C(=O)O)cc(Br)c1O`, the AC50 result was “inactive”.

Regarding `CCN(CC)c1ccc(NS(=O)(=O)c2ccc(OC)cc2)cc1`, the AC50 result was “inactive”.

In the case of `CN(C)Cc1ccccc1Sc1ccc(O)cc1O`, the AC50 entry was “inactive”.

On to `Oc1ccccc1-c1n[nH]c(=S)n1Cc1ccco1`, for which the AC50 result was “inactive”.

As for `Cc1cc(C(=O)NNc2ccc(F)cc2)no1`, the AC50 result was “inactive”.

In the case of `COC(=O)C1C(C(C)C)N(c2ccccc2)OC1(C)O` (centres undefined), the AC50 result is “inactive”.

Turning to `Cc1cccc(N/N=C/c2ccncc2)c1`, the AC50 is 2610 nM (active).

Turning to `COc1ccc(O)c(-c2cc(-c3ccccc3[N+](=O)[O-])[nH]n2)c1`, the AC50 entry was “inactive”.

With `Cc1c(Cl)cccc1-n1c(-c2cccnc2)n[nH]c1=S`, the AC50 result is “inactive”.

On to `O=S(=O)(Nc1ccc(N2CCCCC2)cc1)c1cccc2cccnc12`, for which the AC50 result was “inactive”.

`CCc1ccc(CNc2ccc(N3CCN(C(C)=O)CC3)cc2)cc1`: the AC50 result was “inactive”.

Regarding `CCc1cc(C(=O)c2ccc(OC)cc2)c(NC(=O)CC(C)(C)CC(=O)O)s1`, the AC50 entry is “inactive”.

Consider `COc1ccc(/C=N/Nc2nc3ccccc3[nH]2)cc1OC`, for which the AC50 result is “inactive”.

With `O=S(=O)(c1ccc2ccccc2c1)N1CCN=C1SCc1cccnc1`, the AC50 result was “inactive”.

On to `Cc1cccc(N/N=C/c2ccc(O)c(O)c2O)c1`, for which the AC50 result is “inactive”.

On to `Cc1cc(C)n2nc(C(=O)N/N=C/c3ccc(O)cc3)nc2n1`, for which the AC50 entry is “inactive”.

With `CC(=O)N1CCN(c2ccc(NCc3cccc4ccccc34)cc2)CC1`, the AC50 result was “inactive”.

`COc1cc(/C=N/Nc2nc3ccccc3[nH]2)ccc1O`: the AC50 is 8830 nM (active).

On to `COc1ccc(CNc2nc3ccccc3n2C(C)C)c(O)c1`, for which the AC50 result is “inactive”.

With `COc1ccc(/C=N/NC(=O)c2ccncc2)cc1CN1CCN(c2ccc(F)cc2)CC1`, the AC50 entry was “inactive”.
